Data on seven compounds can be found in PubChem BioAssay (NCI).

Some test systems named below: NCI-H23 lung; NCI-H226 lung; NCI-H322M lung; HOP-62 NSCLC; NCI-H460 lung; HOP-92 NSCLC; NCI-H522 lung; A549/ATCC NSCLC; 786-0 renal; COLO 205 colon; DU-145 prostate; K-562 leukemia; MALME-3M melanoma; MDA-MB-231 breast; RXF 393 renal; SF-268 CNS; SF-295 CNS; SF-539 CNS; UACC-257 melanoma; M14 melanoma.
Common to all, as to assay: NCI-60 one-dose screen, 48 h (100 = growth as untreated, 0 = no growth, -100 = all killed)
Common to all, as to conditions: 10 µM unless noted

Molecules are shown by their SMILES. The panel holds about 83,000 compounds, 20% with a hit somewhere; the sample as a whole holds those more often.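 Values shown are percent growth following 48 h exposure of cells in 96-well plates to a single concentration of compound; below 10 was considered active.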 Unmarked numbers belong to inactive results. Activity calls are given as the source filed them.

Turning to `O=C(Nc1ncc(Cc2ccccc2)s1)c1cc(-c2ccccc2)nc2ccccc12`, the growth with NCI-H23 lung is 89.3%; with NCI-H226 lung, 89.3%; with NCI-H322M lung it was 99.1%; in the assay on HOP-62 NSCLC it was 94.1%; with NCI-H460 lung it was 101%; in the assay on HOP-92 NSCLC, 84.1%. In addition, the growth was 87.6% with NCI-H522 lung; 98.2% in the assay on A549/ATCC NSCLC; 105% in the assay on 786-0 renal; 100% in the assay on COLO 205 colon; 110% in the assay with DU-145 prostate; 103% with K-562 leukemia. For the same compound, the growth in the assay with MALME-3M melanoma was 98%; in the assay with MDA-MB-231 breast, 104%; in the assay on RXF 393 renal, 90.5%; in the assay on SF-268 CNS, 103%; in the assay with SF-295 CNS, 107%; in the assay with SF-539 CNS, 101%. In addition, the growth with UACC-257 melanoma is 92.9%; in the assay with M14 melanoma, 93.3%.

As to `O=C1/C(=C/c2ccccc2)COc2ccc(O)cc21`, the growth is 97.2% with NCI-H23 lung; 104% in the assay on NCI-H226 lung; 99.3% in the assay on NCI-H322M lung; 104% in the assay on HOP-62 NSCLC; 103% in the assay on NCI-H460 lung; 93.7% in the assay with HOP-92 NSCLC. Besides, the growth is 73.5% with NCI-H522 lung; 90.5% with A549/ATCC NSCLC; 86.9% in the assay with 786-0 renal; 93.2% with COLO 205 colon; 88.5% in the assay with DU-145 prostate; 17.5% in the assay on K-562 leukemia. The growth was 106% with MALME-3M melanoma; 92.9% in the assay with MDA-MB-231 breast; 105% in the assay with RXF 393 renal; 90.6% in the assay on SF-268 CNS; 107% with SF-295 CNS; 108% in the assay with SF-539 CNS. Further, the growth is 98.2% in the assay on UACC-257 melanoma and 85.8% with M14 melanoma.

As to `COc1ccc2c(c1)C(c1c[nH]c3ccccc13)(c1c[nH]c3ccccc13)CCO2`, the growth in the assay with NCI-H23 lung was 53.3%; in the assay with NCI-H226 lung it was 64.1%; in the assay with NCI-H322M lung, 66.1%; in the assay with HOP-62 NSCLC, 49.1%; with NCI-H460 lung, 47.4%; with HOP-92 NSCLC, 35.6%. Moreover, the growth is 6.18% (active) in the assay with NCI-H522 lung; 24.1% in the assay with A549/ATCC NSCLC; 58.8% with 786-0 renal; 39.9% with COLO 205 colon; 74.6% with DU-145 prostate; 29.5% in the assay on K-562 leukemia. For the same compound, the growth is 88.8% in the assay with MALME-3M melanoma; 35.1% with MDA-MB-231 breast; 76.1% with RXF 393 renal; 52.2% with SF-268 CNS; 36.6% with SF-295 CNS; 71.7% in the assay with SF-539 CNS. Moreover, the growth was 48.1% with UACC-257 melanoma and 39.7% in the assay on M14 melanoma.

On to `CCCC[N+]1(C)CCN=C1Cc1ccccc1` (stereo not given), for which the growth with NCI-H23 lung was 101%; in the assay with NCI-H226 lung, 97.6%; in the assay on NCI-H322M lung, 99.9%; with HOP-62 NSCLC, 105%; in the assay with NCI-H460 lung, 110%; in the assay with HOP-92 NSCLC it was 90.9%. The growth was 88.5% in the assay with NCI-H522 lung; 87.8% with A549/ATCC NSCLC; 101% in the assay with 786-0 renal; 111% with COLO 205 colon; 106% in the assay with DU-145 prostate; 84.6% in the assay with K-562 leukemia. Besides, the growth in the assay on MALME-3M melanoma was 98.2%; with MDA-MB-231 breast, 109%; in the assay on RXF 393 renal it was 100%; with SF-268 CNS it was 97.7%; in the assay on SF-295 CNS, 97.4%; in the assay with SF-539 CNS, 96.2%. Also, the figures for the growth in the assay with UACC-257 melanoma and with M14 melanoma were 93.7% and 106%, respectively.

For `COC1=C(OC)C(=O)C(CCCCCCCCCCO)=C(C)C1=O`, the growth is 35.2% with NCI-H23 lung; 96.6% in the assay with NCI-H226 lung; 112% with NCI-H322M lung; 86.4% with HOP-62 NSCLC; 98.8% in the assay with NCI-H460 lung; 76.6% in the assay with HOP-92 NSCLC. Also, the growth in the assay with NCI-H522 lung is 63.7%; in the assay with A549/ATCC NSCLC, 96%; in the assay on 786-0 renal, 83.3%; in the assay with COLO 205 colon, 102%; in the assay on DU-145 prostate, 72%; in the assay with K-562 leukemia, 45.7%. Further, the growth with MALME-3M melanoma is 87%; with MDA-MB-231 breast, 42%; in the assay with RXF 393 renal, 64%; in the assay with SF-268 CNS, 64.2%; in the assay with SF-295 CNS it was 77.8%; in the assay with SF-539 CNS, 74%. For the same compound, the figures for the growth in the assay on UACC-257 melanoma and in the assay on M14 melanoma were 46% and 92.7%, respectively.

Take `CC(C)=CCC[C@](C)(O)C1CC[C@]2(C)[C@@H]1CC[C@@H]1[C@@]3(C)CC/C(=N\OCCC#N)C(C)(C)[C@@H]3CC[C@]12C` (stereo not given in full): the growth in the assay on NCI-H23 lung is 72.5%; with NCI-H226 lung, 68%; in the assay with NCI-H322M lung, 98.8%; in the assay with HOP-62 NSCLC, 89.5%; in the assay on NCI-H460 lung it was 79.6%; with HOP-92 NSCLC, 105%. Besides, the growth in the assay with NCI-H522 lung was 68.7%; in the assay on A549/ATCC NSCLC, 76.2%; with 786-0 renal, 86.2%; in the assay with COLO 205 colon it was 83.9%; in the assay with DU-145 prostate it was 83.9%; in the assay on K-562 leukemia, 67.6%. For the same compound, the growth in the assay on MALME-3M melanoma is 71.8%; in the assay with MDA-MB-231 breast, 94.1%; in the assay with RXF 393 renal, 109%; in the assay on SF-268 CNS, 87.4%; in the assay on SF-295 CNS it was 97.9%; in the assay with SF-539 CNS, 91.9%. Moreover, the growth was 86.1% in the assay on UACC-257 melanoma and 88.5% with M14 melanoma.

For the compound `Cc1ccc(-c2nn(CC(=O)N3CCOCC3)c(N)c2C#N)cc1`, the growth in the assay on NCI-H23 lung was 100%; in the assay with NCI-H226 lung, 102%; with NCI-H322M lung it was 110%; in the assay on HOP-62 NSCLC, 108%; in the assay on NCI-H460 lung, 106%; in the assay on HOP-92 NSCLC it was 111%. Further, the growth in the assay with NCI-H522 lung is 101%; in the assay with A549/ATCC NSCLC it was 95.8%; in the assay with 786-0 renal, 100%; in the assay on COLO 205 colon it was 122%; with DU-145 prostate, 111%; in the assay with K-562 leukemia, 99.8%. Further, the growth in the assay on MALME-3M melanoma was 104%; in the assay with MDA-MB-231 breast it was 108%; in the assay with RXF 393 renal, 110%; with SF-268 CNS it was 99%; in the assay with SF-295 CNS, 102%; with SF-539 CNS, 99.2%. The growth is 107% with UACC-257 melanoma and 104% with M14 melanoma.
